Each structure is given as a SMILES string. Structures can show the parent of a compound that is named as a salt. ± gives the standard deviation or the standard deviation of the averaged measurements.

What all share (details): 25 µM; exposure: 24-48 hpf
The test system of assay [1] is Danio rerio Tg(wt1b:EGFP) embryo, pronephros. Nature of the assay: glomerular separation, fold change vs DMSO control; higher = glomeruli further apart (abnormal). A digest of the protocol: (§1)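 Each feature value is a fold change relative to the mean of same-day DMSO-treated embryos. Embryos of the Tg(wt1b:EGFP) zebrafish line, dechorionated, received 25 μM compound in 0.5% DMSO from 24 to 48 hpf at 28.5°C, in HEPES-buffered E3 with 0.003% PTU. Distances and angles were computed by a Fiji macro from 16 manually set reference points on maximum projections of dorsal pronephros images, and values beyond 2 SD of the feature mean were removed.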

For assay [2] the test system is unchanged. Nature of the assay: glomerular width (mean of left and right), fold change vs DMSO control; higher = wider glomerulus. A digest of the protocol: as §1
Assay [3] has the same test system. Nature of the assay: fraction of imaged embryos annotated as normal kidney; higher = less nephrotoxic; extreme values may be limits of the assay. A digest of the protocol: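 The read-out is the proportion of embryos in each treatment manually annotated as normal-kidney. Exposure ran from 24 to 48 hpf at 28.5°C in 12-well plates, using dechorionated Tg(wt1b:EGFP) zebrafish embryos in 5 mM HEPES-buffered E3 with 0.003% PTU, 0.5% DMSO and 25 μM compound. For imaging, larvae were anaesthetised with tricaine, positioned dorsally in agarose-filled 96-well plates and captured by widefield fluorescence (470 nm, 10 z-slices), with scoring done on maximum projections.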

For assay [4] the test system is unchanged. Nature of the assay: pronephric angle neck segment to proximal convoluted tubule (mean of left and right), fold change vs DMSO control; higher = larger pronephric angle. In short, it runs like this:
as §1

`NS(=O)(=O)c1cc(C(=O)O)c(NCc2ccco2)cc1Cl` [Furosemide] came in with a glomerular separation in assay [1] of 0.867 ± 0.13. In assay [2], this molecule yielded a glomerular width of 0.959 ± 0.097. Besides, in assay [3], the “fraction of imaged embryos annotated as normal kidney” value (“fraction of imaged embryos annotated” below) was 0.818. In addition, the “pronephric angle neck segment” value in assay [4] is 1.015 ± 0.01.

In assay [1], `Nc1nc(=O)[nH]cc1F` [Flucytosine] returned a glomerular separation of 0.784 ± 0.38. Also, the glomerular width in assay [2] amounted to 1.0052 ± 0.0006. In addition, the “fraction of imaged embryos annotated” value in assay [3] was 0.75. The “pronephric angle neck segment” value in assay [4] is 1.003 ± 0.0094.

Consider `CC(C)n1c(/C=C/C(O)CC(O)CC(=O)O)c(-c2ccc(F)cc2)c2ccccc21` (stereo not drawn) [Fluvastatin sodium salt], for which, in assay [1], the glomerular separation was 4.31 ± 1.6. The glomerular width in assay [2] amounted to 0.609 ± 0.057. The “fraction of imaged embryos annotated” value in assay [3] is 0. For the same molecule, in assay [4], the “pronephric angle neck segment” value worked out at 1.56 ± 0.093.

`COC(=O)[C@H]1[C@H]2C[C@@H]3c4[nH]c5cc(OC)ccc5c4CCN3C[C@H]2C[C@@H](OC(=O)c2cc(OC)c(OC)c(OC)c2)[C@@H]1OC` [Reserpine]: the glomerular separation in assay [1] worked out at 0.705 ± 0.29. This molecule also returned a glomerular width in assay [2] of 0.995 ± 0.061. The “fraction of imaged embryos annotated” value in assay [3] was found to be 0.917. Besides, the “pronephric angle neck segment” value in assay [4] turned out to be 1.0157 ± 3.5e-05.

As to `CCCCc1cc2ccccc2c(OCCN(C)C)n1` [Dimethisoquin hydrochloride], the glomerular separation in assay [1] amounted to 0.777 ± 0.2. The glomerular width in assay [2] stood at 0.942 ± 0.065. Besides, the “fraction of imaged embryos annotated” value in assay [3] came to 0.917. The “pronephric angle neck segment” value in assay [4] stood at 0.9905 ± 0.004.

Take `CN1CCN(CCCN2c3ccccc3Sc3ccc(Cl)cc32)CC1` [Prochlorperazine dimaleate]: the glomerular separation in assay [1] turned out to be 1.05 ± 0.37. In addition, the glomerular width in assay [2] came to 1.01 ± 0.033. For the same molecule, the “fraction of imaged embryos annotated” value in assay [3] stood at 0.833. Besides, in assay [4], the “pronephric angle neck segment” value came to 1.02 ± 0.027.

With `CN(C)CCOc1ccc(/C(=C(/CCCl)c2ccccc2)c2ccccc2)cc1` [Toremifene], in assay [1], the glomerular separation is 0.881 ± 0.39. The same molecule had a glomerular width in assay [2] of 0.904 ± 0.08. In addition, the “fraction of imaged embryos annotated” value in assay [3] was determined as 0.917. Also, the “pronephric angle neck segment” value in assay [4] is 1.04 ± 0.018.

`Cc1cc(C(C)(C)C)c(O)c(C)c1CC1=NCCN1` [Oxymetazoline hydrochloride]: the glomerular separation in assay [1] is 1.08 ± 0.39. Moreover, the glomerular width in assay [2] was determined as 1.03 ± 0.078. Further, the “fraction of imaged embryos annotated” value in assay [3] stood at 0.833. In assay [4], the “pronephric angle neck segment” value came to 0.976 ± 0.042.

In turn, `CCC(=O)OCC(=O)[C@@]1(OC(=O)CC)[C@@H](C)C[C@H]2[C@@H]3CCC4=CC(=O)C=C[C@]4(C)[C@@]3(Cl)[C@@H](O)C[C@@]21C` [Beclomethasone dipropionate] had a glomerular separation in assay [1] of 1.04 ± 0.69. For the same molecule, the glomerular width in assay [2] was 1.16 ± 0.021. Moreover, the “fraction of imaged embryos annotated” value in assay [3] came to 0.417. Further, the “pronephric angle neck segment” value in assay [4] was found to be 1.16 ± 0.091.

Turning to `C#C[C@]1(OC(C)=O)CC[C@H]2[C@@H]3CCC4=CC(=NO)CC[C@@H]4[C@H]3CC[C@@]21CC` (mixture of isomers) [Norgestimate], the glomerular separation in assay [1] was determined as 2.81 ± 1.2. The glomerular width in assay [2] was determined as 0.858 ± 0.059. Further, the “fraction of imaged embryos annotated” value in assay [3] came out at 0.0833. In addition, the “pronephric angle neck segment” value in assay [4] is 1.37 ± 0.015.

In the case of `CNCCCC12CCC(c3ccccc31)c1ccccc12` [Maprotiline hydrochloride], in assay [1], the glomerular separation amounted to 1.28 ± 0.49. The molecule further had a glomerular width in assay [2] of 0.992 ± 0.049. Also, the “fraction of imaged embryos annotated” value in assay [3] was 0.909. For the same molecule, in assay [4], the “pronephric angle neck segment” value came to 1.1 ± 0.058.

For `CCN(CC)CCOC(=O)C(c1ccccc1)c1ccccc1` [Adiphenine hydrochloride], the glomerular separation in assay [1] was 1.14 ± 0.47. The same molecule returned a glomerular width in assay [2] of 0.979 ± 0.026. In addition, in assay [3], the “fraction of imaged embryos annotated” value amounted to 0.917. For the same molecule, in assay [4], the “pronephric angle neck segment” value worked out at 0.98401 ± 0.00017.

`CN(C)CCC=C1c2ccccc2C=Cc2ccccc21` [Cyclobenzaprine hydrochloride] gave a glomerular separation in assay [1] of 1.02 ± 0.31. This molecule had a glomerular width in assay [2] of 0.977 ± 0.043. In addition, the “fraction of imaged embryos annotated” value in assay [3] worked out at 0.833. The “pronephric angle neck segment” value in assay [4] was 1.03 ± 0.0042.

`COC(=O)[C@H](c1ccccc1Cl)N1CCc2sccc2C1` [Clopidogrel] displayed a glomerular separation in assay [1] of 1.06 ± 0.52. In assay [2], this molecule came in with a glomerular width of 0.893 ± 0.055. Also, the “fraction of imaged embryos annotated” value in assay [3] amounted to 0.833. Also, the “pronephric angle neck segment” value in assay [4] was 1.05 ± 0.054.

Take `CCC(=O)OCC(=O)[C@@]1(OC(=O)CC)[C@H](C)C[C@H]2[C@H]3[C@H]([C@@H](O)C[C@@]21C)[C@@]1(C)C=CC(=O)C=C1C[C@H]3Cl` [Alclometasone dipropionate]: the glomerular separation in assay [1] came out at 1.33 ± 0.61. Further, the glomerular width in assay [2] was found to be 1.23 ± 0.026. For the same molecule, the “fraction of imaged embryos annotated” value in assay [3] is 0.333. In addition, the “pronephric angle neck segment” value in assay [4] came out at 1.0427 ± 2.1e-05.

The molecule `C[C@]12CC[C@@H]3c4ccc(O)cc4CC[C@H]3[C@@H]1CCC2=O` [Estrone] displayed a glomerular separation in assay [1] of 0.922 ± 0.35. In assay [2], this molecule showed a glomerular width of 0.983 ± 0.0046. In addition, in assay [3], the “fraction of imaged embryos annotated” value was 1. The “pronephric angle neck segment” value in assay [4] was 1.05 ± 0.019.

Regarding `CNC[C@H](O)[C@@H](O)[C@H](O)[C@H](O)CO` [Meglumine], the glomerular separation in assay [1] stood at 0.734 ± 0.11. This molecule yielded a glomerular width in assay [2] of 1.03 ± 0.061. Besides, the “fraction of imaged embryos annotated” value in assay [3] was 0.909. Also, in assay [4], the “pronephric angle neck segment” value is 1.006 ± 0.0029.

In turn, `C[C@@H]1CN(c2c(F)c(N)c3c(=O)c(C(=O)O)cn(C4CC4)c3c2F)C[C@H](C)N1` [Sparfloxacin] registered a glomerular separation in assay [1] of 0.812 ± 0.23. Besides, the glomerular width in assay [2] turned out to be 0.92 ± 0.019. In addition, in assay [3], the “fraction of imaged embryos annotated” value amounted to 1. For the same molecule, in assay [4], the “pronephric angle neck segment” value is 1.04 ± 0.024.

In turn, `CC(c1cc2ccccc2s1)N(O)C(N)=O` (stereo not drawn) [Zileuton] yielded a glomerular separation in assay [1] of 1.25 ± 0.57. Moreover, the glomerular width in assay [2] stood at 0.993 ± 0.02. The “fraction of imaged embryos annotated” value in assay [3] turned out to be 0.667. Besides, the “pronephric angle neck segment” value in assay [4] is 1.11 ± 0.072.

`CCOC(=O)O[C@]1(C(=O)COC(=O)CC)CC[C@H]2[C@@H]3CCC4=CC(=O)C=C[C@]4(C)[C@H]3[C@@H](O)C[C@@]21C` [Prednicarbate] yielded a glomerular separation in assay [1] of 1.89 ± 0.71. Besides, the glomerular width in assay [2] is 1.11 ± 0.066. Moreover, the “fraction of imaged embryos annotated” value in assay [3] turned out to be 0.417. For the same molecule, the “pronephric angle neck segment” value in assay [4] was 1.03 ± 0.058.

For `N[C@@H](C(=O)N[C@@H]1C(=O)N2C(C(=O)O)=C(Cl)CS[C@H]12)c1ccccc1` [Cefaclor hydrate], in assay [1], the glomerular separation worked out at 1 ± 0.21. In assay [2], this molecule yielded a glomerular width of 0.95 ± 0.093. Besides, the “fraction of imaged embryos annotated” value in assay [3] was 0.833. Also, the “pronephric angle neck segment” value in assay [4] turned out to be 1.01 ± 0.028.

Turning to `C[C@H](Cc1cc2c(c(C(N)=O)c1)N(CCCO)CC2)NCCOc1ccccc1OCC(F)(F)F` [Silodosin], the glomerular separation in assay [1] was 0.726 ± 0.14. In assay [2], this molecule registered a glomerular width of 0.985 ± 0.067. Besides, the “fraction of imaged embryos annotated” value in assay [3] was found to be 0.917. Besides, the “pronephric angle neck segment” value in assay [4] was 0.992 ± 0.028.

In turn, `O=c1[nH]c(=O)n([C@H]2C[C@H](O)[C@@H](CO)O2)cc1F` [Floxuridine] gave a glomerular separation in assay [1] of 0.88 ± 0.33. Further, in assay [2], the glomerular width came out at 0.972 ± 0.015. For the same molecule, the “fraction of imaged embryos annotated” value in assay [3] turned out to be 0.5. Besides, in assay [4], the “pronephric angle neck segment” value is 1.05 ± 0.016.

As for `Nc1nc(Cl)nc2c1ncn2[C@H]1C[C@H](O)[C@@H](CO)O1` [Cladribine], the glomerular separation in assay [1] was 0.896 ± 0.38. In assay [2], this molecule displayed a glomerular width of 0.945 ± 0.021. In assay [3], the “fraction of imaged embryos annotated” value came out at 0.909. The “pronephric angle neck segment” value in assay [4] worked out at 1.005 ± 0.0066.

Regarding `OCc1cc(C(O)CNCCCCCCOCCCCc2ccccc2)ccc1O` (stereo not drawn) [Salmeterol], the glomerular separation in assay [1] is 5.53 ± 1.4. The glomerular width in assay [2] turned out to be 0.665 ± 0.017. In addition, in assay [3], the “fraction of imaged embryos annotated” value was 0. Besides, the “pronephric angle neck segment” value in assay [4] is 1.65 ± 0.087.

The molecule `C=CCc1ccccc1OCC(O)CNC(C)C` (stereo not drawn) [Alprenolol hydrochloride] showed a glomerular separation in assay [1] of 0.823 ± 0.28. In assay [2], this molecule showed a glomerular width of 1 ± 0.074. The “fraction of imaged embryos annotated” value in assay [3] is 0.833. For the same molecule, the “pronephric angle neck segment” value in assay [4] was found to be 1.07 ± 0.015.

On to `CC[C@H](C)C(=O)O[C@H]1C[C@@H](C)C=C2C=C[C@H](C)[C@H](CC[C@@H]3C[C@@H](O)CC(=O)O3)[C@H]21` [Lovastatin], for which, in assay [1], the glomerular separation turned out to be 5.64 ± 2.1. In assay [2], this molecule showed a glomerular width of 0.622 ± 0.012. Also, in assay [3], the “fraction of imaged embryos annotated” value is 0. Also, in assay [4], the “pronephric angle neck segment” value came out at 1.54 ± 0.057.

The record behind these values is the supplement of paper PMC7366291.
